In ChEMBL document CHEMBL3988442, “University of Dundee, Small-Polar-MMV Screening Library” (2021) one finds Percent Effect data, which are given here for five molecules.

Common to all, as to design: scale not given: direction of the effect not stated beside the values
Assay [1] deals with Protein translocase subunit SecA (Escherichia coli (strain K12)) (UniProt P10408). Kind of assay: Assay to Identify E. coli SecA ATPase Inhibitors. It counts as functional. To be noted: 30 µM.
Assay [2] has as its target T1, Ubiquitin-activating enzyme e1, putative (Leishmania donovani (strain BPK282A1)) (UniProt E9BSI1).
T1 sequence (whole entry): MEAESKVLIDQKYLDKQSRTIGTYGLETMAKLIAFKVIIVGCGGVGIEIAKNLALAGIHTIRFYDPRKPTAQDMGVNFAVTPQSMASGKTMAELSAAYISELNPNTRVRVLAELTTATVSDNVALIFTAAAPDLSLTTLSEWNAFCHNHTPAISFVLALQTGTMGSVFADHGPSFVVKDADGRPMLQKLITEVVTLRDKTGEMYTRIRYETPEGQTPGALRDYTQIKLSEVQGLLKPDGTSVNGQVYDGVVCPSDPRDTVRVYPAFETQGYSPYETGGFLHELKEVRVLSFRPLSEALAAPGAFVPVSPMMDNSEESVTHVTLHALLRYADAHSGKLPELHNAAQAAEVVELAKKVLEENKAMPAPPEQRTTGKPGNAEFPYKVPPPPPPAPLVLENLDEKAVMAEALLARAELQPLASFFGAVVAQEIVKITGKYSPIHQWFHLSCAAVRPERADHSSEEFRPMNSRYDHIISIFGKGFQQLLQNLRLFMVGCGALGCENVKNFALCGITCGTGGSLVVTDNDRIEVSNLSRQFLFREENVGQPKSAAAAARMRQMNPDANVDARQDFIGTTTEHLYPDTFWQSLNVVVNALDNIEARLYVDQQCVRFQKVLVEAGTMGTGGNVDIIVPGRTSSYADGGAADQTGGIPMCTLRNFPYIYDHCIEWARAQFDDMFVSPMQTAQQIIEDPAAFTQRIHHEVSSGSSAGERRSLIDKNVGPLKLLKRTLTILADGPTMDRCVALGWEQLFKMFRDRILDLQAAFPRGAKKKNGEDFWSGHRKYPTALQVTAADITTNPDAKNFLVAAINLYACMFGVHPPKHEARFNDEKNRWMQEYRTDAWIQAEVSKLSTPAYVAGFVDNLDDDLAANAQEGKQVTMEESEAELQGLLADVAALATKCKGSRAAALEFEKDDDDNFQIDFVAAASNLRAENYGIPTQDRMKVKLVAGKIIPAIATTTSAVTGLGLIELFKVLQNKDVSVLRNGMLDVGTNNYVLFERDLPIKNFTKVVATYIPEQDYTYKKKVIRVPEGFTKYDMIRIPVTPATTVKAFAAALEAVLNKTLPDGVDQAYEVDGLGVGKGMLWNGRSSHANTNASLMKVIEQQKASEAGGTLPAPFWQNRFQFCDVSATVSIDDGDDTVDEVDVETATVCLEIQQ
Kind of assay: Leishmania donovani Ubiquitin Activating Enzyme (LdE1). It counts as functional. The conditions noted are these: 30 µM.

Assay [3] deals with T2, Aspartate--tRNA(Asp/Asn) ligase (Mycobacterium tuberculosis (strain ATCC 25618 / H37Rv)) (UniProt P9WFW3).
T2 sequence (whole entry): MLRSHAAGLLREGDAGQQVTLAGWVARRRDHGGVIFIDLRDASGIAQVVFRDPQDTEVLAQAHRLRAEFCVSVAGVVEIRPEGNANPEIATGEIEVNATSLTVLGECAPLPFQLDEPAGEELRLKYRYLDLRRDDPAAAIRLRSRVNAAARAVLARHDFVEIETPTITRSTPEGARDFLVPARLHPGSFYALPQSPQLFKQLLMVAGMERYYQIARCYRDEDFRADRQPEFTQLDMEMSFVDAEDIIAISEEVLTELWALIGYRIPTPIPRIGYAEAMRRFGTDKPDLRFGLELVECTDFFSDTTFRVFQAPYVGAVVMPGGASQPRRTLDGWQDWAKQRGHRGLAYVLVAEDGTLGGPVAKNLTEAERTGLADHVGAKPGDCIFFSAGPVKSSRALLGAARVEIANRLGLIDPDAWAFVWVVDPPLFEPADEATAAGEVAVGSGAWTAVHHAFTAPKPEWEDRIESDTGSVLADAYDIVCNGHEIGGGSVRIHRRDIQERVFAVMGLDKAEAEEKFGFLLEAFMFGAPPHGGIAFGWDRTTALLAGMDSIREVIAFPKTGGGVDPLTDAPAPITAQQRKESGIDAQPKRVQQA
Kind of assay: Assay for Asp RNA synthetase-1 from Mycobacterium tuberculosis. To be noted: 30 µM. It counts as functional.

In assay [4] the target is AMP-activated protein kinase, AMPK (Homo sapiens) (UniProt P54646+O43741+P54619+Q9UGJ0+Q9Y478+Q13131+Q9UGI9). As to the kind of experiment: AMP-dependent Kinase enzyme assay. An in vitro enzyme assay that detects ADP turnover that is directly proportional to AMPK activity. This uses naive AMPK that is activated during the assay with MK-8722. It counts as functional. The conditions noted are these: 30 µM.

In assay [5] the target is Sialic acid-binding Ig-like lectin 9 (Homo sapiens) (UniProt Q9Y336). Kind of assay: Hs-Siglec9 ALPHAscreen SOP 20170721. To be noted: 10 µM. A general note: In Alpha technology, singlet oxygen from a donor bead excites a nearby acceptor bead.
The test system of another assay is Trypanosoma cruzi. Kind of assay: Trypanosoma cruzi phosphomannomutase and mannose-1-phosphate guanylyltransferase assay. The format is functional. The conditions noted are these: 10 µM.
The target in assay [6] is T3, Arginase-2, mitochondrial (Homo sapiens) (UniProt P78540).
T3 sequence (whole entry): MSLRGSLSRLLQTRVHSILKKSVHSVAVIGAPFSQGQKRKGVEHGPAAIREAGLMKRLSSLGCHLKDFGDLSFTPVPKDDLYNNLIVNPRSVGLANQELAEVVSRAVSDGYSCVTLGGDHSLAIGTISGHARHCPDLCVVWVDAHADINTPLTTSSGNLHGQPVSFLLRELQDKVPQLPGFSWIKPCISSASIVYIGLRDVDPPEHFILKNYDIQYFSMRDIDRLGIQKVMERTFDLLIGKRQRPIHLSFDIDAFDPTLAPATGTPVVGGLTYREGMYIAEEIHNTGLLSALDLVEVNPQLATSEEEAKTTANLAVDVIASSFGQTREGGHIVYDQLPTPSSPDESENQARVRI
As to the kind of experiment: in vitro enzyme assay to detect the production of urea directly proportional to the activity of Arginase II. Also: in the data most compounds retested in dose-response had high values. It counts as functional. The conditions noted are these: 33.3 µM.

The target in assay [7] is T4, Proteasome subunit beta (Trypanosoma cruzi) (UniProt O96673).
T4 sequence (whole entry): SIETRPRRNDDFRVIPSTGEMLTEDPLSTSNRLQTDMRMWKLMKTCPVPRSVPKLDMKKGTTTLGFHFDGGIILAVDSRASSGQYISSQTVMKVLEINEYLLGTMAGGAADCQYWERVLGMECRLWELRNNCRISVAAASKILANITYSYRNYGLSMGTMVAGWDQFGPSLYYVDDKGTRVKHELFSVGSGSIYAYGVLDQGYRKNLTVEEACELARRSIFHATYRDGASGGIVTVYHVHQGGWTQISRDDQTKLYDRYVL
As to the kind of experiment: Trypanosoma cruzi proteasome chymotrypsin-like activity (TcProtChymo) assay. Also: in the data most compounds retested in dose-response had high values. It counts as functional. The conditions noted are these: 9.37 µM.

The species named for another assay is Homo sapiens. As to the kind of experiment: To identify inhibition of the IFN signalling (Jak-Stat) pathway via expression of an eGFP reporter gene under the control of an IFN-stimulated response element (ISRE) containing MxA promoter. It counts as functional. To be noted: 30 µM.
In assay [8] the target is Shiga toxin 2 (Escherichia coli O157:H7) (UniProt P09385+P09386). Kind of assay: E. coli 0.157:H7 Shiga Toxin SOP - stx2 screening assay. It counts as functional. To be noted: 30 µM.
Assay [9] concerns the target T5, Tyrosyl-tRNA synthetase, putative (Trypanosoma cruzi (strain CL Brener)) (UniProt Q4DSP6).
T5 sequence (whole entry): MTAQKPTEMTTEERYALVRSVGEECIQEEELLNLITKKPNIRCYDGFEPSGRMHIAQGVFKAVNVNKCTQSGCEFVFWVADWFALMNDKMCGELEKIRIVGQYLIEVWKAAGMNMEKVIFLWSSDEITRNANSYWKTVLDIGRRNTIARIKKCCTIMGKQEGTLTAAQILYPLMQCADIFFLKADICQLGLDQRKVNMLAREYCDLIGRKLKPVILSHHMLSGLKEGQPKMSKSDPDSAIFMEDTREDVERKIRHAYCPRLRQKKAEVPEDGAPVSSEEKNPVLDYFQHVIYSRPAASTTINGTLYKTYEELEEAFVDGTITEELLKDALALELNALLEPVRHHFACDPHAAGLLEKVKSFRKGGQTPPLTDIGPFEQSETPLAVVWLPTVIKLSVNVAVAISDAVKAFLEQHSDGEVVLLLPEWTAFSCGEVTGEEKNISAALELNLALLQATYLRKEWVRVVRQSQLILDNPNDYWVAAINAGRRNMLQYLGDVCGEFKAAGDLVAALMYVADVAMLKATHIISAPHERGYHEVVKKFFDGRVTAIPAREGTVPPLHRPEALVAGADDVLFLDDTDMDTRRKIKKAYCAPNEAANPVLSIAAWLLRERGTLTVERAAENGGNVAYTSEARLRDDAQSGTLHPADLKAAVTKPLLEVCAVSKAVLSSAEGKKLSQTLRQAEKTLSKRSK
Kind of assay: Trypanosoma cruzi tyrosyl tRNA synthetase (TcYRS) _High Tyrosine SOP. Also: in the data most compounds retested in dose-response had high values. It counts as functional. To be noted: 30 µM.

In assay [10] the target is T5, Tyrosyl-tRNA synthetase, putative (Trypanosoma cruzi (strain CL Brener)). Kind of assay: Trypanosoma cruzi tyrosyl tRNA synthetase (TcYRS) SOP. The format is functional. The conditions noted are these: 30 µM.
In assay [11] the target is Chromo domain-containing protein 1 (Saccharomyces cerevisiae (strain ATCC 204508 / S288c) (Baker's yeast)) (UniProt P32657). Kind of assay: ScCHD-1 Enzyme Inhibition Assay. Also: in the data most compounds retested in dose-response had high values. It counts as functional. To be noted: 30 µM.

For some assays here: Entries with a potency or affinity are not part of this list.

Chain of Chromo domain-containing protein 1 (Saccharomyces cerevisiae (strain ATCC 204508 / S288c) (Baker's yeast)) (P32657 whole entry, the tested form may be a part): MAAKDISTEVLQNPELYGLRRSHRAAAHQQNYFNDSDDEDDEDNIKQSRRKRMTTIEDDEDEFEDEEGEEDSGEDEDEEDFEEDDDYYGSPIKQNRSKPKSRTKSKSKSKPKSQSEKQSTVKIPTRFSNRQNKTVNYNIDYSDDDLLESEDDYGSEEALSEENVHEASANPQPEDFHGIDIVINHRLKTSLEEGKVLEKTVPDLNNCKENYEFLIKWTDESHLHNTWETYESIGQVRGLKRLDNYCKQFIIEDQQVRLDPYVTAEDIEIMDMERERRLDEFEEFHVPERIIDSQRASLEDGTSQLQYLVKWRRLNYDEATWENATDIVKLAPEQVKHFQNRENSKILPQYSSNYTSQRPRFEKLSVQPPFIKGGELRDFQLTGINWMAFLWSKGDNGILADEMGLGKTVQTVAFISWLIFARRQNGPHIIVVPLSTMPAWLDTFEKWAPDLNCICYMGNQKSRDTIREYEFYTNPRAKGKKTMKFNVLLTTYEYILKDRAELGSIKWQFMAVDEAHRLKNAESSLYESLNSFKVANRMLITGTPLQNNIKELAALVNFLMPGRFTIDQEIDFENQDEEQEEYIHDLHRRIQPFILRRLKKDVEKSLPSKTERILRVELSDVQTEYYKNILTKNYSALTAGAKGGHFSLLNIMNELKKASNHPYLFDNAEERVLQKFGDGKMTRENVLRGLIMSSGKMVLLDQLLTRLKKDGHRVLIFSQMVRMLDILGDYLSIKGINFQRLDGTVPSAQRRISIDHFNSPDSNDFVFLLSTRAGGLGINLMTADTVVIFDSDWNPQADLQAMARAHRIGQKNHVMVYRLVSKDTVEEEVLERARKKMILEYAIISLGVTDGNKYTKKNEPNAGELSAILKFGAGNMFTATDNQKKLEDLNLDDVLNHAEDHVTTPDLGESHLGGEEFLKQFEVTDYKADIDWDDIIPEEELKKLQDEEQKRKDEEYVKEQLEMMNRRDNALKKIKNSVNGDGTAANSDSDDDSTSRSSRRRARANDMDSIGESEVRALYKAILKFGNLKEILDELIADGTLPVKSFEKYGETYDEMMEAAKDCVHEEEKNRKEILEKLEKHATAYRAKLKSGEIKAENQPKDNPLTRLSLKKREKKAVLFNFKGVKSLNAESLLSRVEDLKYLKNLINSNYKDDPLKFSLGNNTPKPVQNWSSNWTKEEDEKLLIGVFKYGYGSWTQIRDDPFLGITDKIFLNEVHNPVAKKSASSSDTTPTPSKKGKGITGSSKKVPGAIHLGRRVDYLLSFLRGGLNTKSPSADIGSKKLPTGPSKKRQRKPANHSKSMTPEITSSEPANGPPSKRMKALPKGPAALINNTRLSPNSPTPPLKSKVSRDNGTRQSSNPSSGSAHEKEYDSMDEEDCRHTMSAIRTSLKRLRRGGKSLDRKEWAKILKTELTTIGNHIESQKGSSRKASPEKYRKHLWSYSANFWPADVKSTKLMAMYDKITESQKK
Chain of Sialic acid-binding Ig-like lectin 9 (Homo sapiens) (Q9Y336 whole entry): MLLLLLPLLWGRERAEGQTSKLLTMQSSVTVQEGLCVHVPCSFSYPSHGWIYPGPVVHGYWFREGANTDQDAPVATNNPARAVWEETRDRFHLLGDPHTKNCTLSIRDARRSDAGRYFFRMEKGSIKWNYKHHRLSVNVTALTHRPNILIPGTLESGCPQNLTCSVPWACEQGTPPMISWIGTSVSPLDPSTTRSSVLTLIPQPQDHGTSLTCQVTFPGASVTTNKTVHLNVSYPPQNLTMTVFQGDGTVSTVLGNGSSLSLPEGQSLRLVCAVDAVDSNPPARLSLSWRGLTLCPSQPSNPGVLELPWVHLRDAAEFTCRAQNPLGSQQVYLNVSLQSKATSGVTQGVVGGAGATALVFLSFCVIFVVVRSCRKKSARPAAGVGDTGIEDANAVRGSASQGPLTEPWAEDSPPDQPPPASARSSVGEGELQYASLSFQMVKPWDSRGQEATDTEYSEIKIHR
Chain of Protein translocase subunit SecA (Escherichia coli (strain K12)) (P10408 whole entry): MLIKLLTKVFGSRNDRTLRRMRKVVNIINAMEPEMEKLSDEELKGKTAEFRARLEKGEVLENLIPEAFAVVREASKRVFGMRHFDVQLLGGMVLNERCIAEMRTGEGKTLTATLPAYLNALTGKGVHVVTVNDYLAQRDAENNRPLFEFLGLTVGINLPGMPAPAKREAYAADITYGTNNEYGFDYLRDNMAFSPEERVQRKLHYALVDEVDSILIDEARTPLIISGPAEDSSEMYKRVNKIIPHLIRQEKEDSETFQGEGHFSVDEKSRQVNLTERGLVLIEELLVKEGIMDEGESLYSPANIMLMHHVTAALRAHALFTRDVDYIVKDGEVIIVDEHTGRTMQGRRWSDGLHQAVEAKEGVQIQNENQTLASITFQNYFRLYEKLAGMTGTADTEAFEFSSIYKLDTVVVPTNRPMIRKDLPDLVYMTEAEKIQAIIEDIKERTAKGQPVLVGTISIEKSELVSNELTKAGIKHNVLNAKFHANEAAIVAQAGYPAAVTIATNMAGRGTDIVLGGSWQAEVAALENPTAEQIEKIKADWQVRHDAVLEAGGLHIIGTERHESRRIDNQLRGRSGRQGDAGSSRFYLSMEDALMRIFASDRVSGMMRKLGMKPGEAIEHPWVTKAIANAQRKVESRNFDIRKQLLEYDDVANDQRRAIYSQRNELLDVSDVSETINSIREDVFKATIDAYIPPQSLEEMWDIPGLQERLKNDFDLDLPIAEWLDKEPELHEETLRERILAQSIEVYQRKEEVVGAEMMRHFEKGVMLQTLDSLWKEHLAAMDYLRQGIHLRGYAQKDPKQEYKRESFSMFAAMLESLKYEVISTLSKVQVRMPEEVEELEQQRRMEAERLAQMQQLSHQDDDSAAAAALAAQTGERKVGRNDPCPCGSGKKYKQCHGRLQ

For the molecule `O=C(c1cnn2c1OCCC2)N1CCC2(CC1)OCCO2`, the Percent Effect is -0.752% in assay [1]; 2.6% in assay [2]; -2.99% in [3]; 3.51% in [4]; 6.26% in assay [5]; -6.02% in the assay on Trypanosoma cruzi. Further, the Percent Effect in [6] is -1.94%; in assay [7], 7.49%; in the assay filed under Homo sapiens, 14.6%; in [8], 4.26%; in assay [9], 6.35%; in assay [10] it was 11.5%. For the same molecule, the Percent Effect in assay [11] is -7.54%.
In the case of `CCN(CC)C(=O)c1ccc(NC(=O)CNc2ccc(F)cc2Cl)cc1`, the Percent Effect was -1.29% in [1]; 10.5% in assay [2]; 5.36% in [3]; 5.61% in assay [4]; 3.25% in assay [5]; 2.04% in the assay with Trypanosoma cruzi. For the same molecule, the Percent Effect was 0% in assay [6]; 16.6% in assay [7]; -29.3% in the assay filed under Homo sapiens; -38.1% in assay [8]; 9.57% in assay [9]; 15.6% in [10]. Moreover, the Percent Effect in assay [11] was -3.17%.
As for `O=C(Cc1cccs1)N1C[C@@H]2OCCN(CC3CCCO3)[C@@H]2C1` (stereo not given in full), the Percent Effect is -3.88% in [1]; 0% in [2]; -5.27% in assay [3]; -1.33% in assay [4]; 4.51% in [5]; -2.58% in the assay on Trypanosoma cruzi. Further, the Percent Effect in assay [6] was -0.399%; in assay [7], 15.3%; in the assay filed under Homo sapiens, 15.2%; in assay [8], -19.8%; in assay [9], 2.08%; in [10], 6.17%. Also, in assay [11], the Percent Effect was -0.242%.
Consider `Cc1cccc(CN2C[C@H](NS(C)(=O)=O)[C@@H]3OCCC[C@@H]32)n1`, for which the Percent Effect in assay [1] was -0.629%; in assay [2], -5.33%; in assay [3] it was -2.65%; in assay [4], 9.72%; in [5] it was 5.95%; in the assay on Trypanosoma cruzi, -4.83%. Besides, the Percent Effect in [6] was -50%; in [7], 0.513%; in the assay filed under Homo sapiens, 3.24%; in assay [8] it was -15.5%; in assay [9], 1.04%; in [10] it was -5%. The Percent Effect in assay [11] was -2.83%.
Consider `COc1ccc(CN2C[C@@H]3OCCN(c4ncccn4)[C@@H]3C2)cc1`, for which the Percent Effect in [1] was 1.18%; in [2], 0%; in assay [3] it was 3.34%; in assay [4], 11.4%; in assay [5], 2.48%; with Trypanosoma cruzi, -4.13%. Further, the Percent Effect was 2.1% in assay [6]; 3.61% in assay [7]; 22.3% in the assay filed under Homo sapiens; -20% in assay [8]; 1.06% in assay [9]; -1.28% in assay [10]. Also, the Percent Effect in [11] stood at 0.371%.
